Hits are enriched below; roughly 2.1% of the tested compounds scored in any of these assays.
IEC-6 tox = counter-screen for KLF5 inhibitors: cytotoxicity in IEC-6 cells. inhibition, % at 5 µM. actives 0.78% (n = 290,000). IEC-6 cytotoxicity, luminescence viability
KLF5 inh = inhibitors of KLF5 expression | inhibition, % at 5 µM | AID 1700 | DLD-1 KLF5 promoter-luciferase reporter, luminescence | actives 0.23% (n = 290,000);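 active means inhibition above a per-plate limit of that plate's mean compound inhibition plus 3 SD, cut at about 60% in these data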;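 further: higher means less KLF5 promoter-driven luciferase light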
Ba/F3 V617F tox = reduce viability of Ba/F3 cells dependent on JAK2V617F. actives 1.1% (n = 220,000). AID 1446. inhibition, % at 5.6 µM. Ba/F3 EpoR-JAK2V617F viability, ATP luminescence;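 active means inhibition above the campaign mean plus 3 SD over all tested compounds, cut at about 24% in these data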;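 further: cytokine-independent growth of Ba/F3 cells driven by EpoR plus mutant JAK2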
APP 5UTR inh = APP translation inhibition | actives 0.82% (n = 190,000) | inhibition, % at 2 µM | SH-SY5Y APP 5'UTR-luciferase reporter, luminescence;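 active means inhibition above a set limit, derived from the sample mean plus 3 SD, cut at about 45% in these data; inconclusive means one replicate passes the limit while the other fails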
aSyn UTR inh = 5' untranslated region of α-synuclein, MLPCN primary screen | alpha-synuclein 5'UTR reporter, inhibitor activity | inhibition, % (tested at 7.5 µM) | actives 0.82% (n = 300,000); in the data active means inhibition above about 60%; inconclusive means no clear call, values can overlap the other calls;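 further: H4 neuroglioblastoma cells stably carrying SNCA 5'UTR luciferase fusion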
BaF3 tox = counter-screen for JAK2V617F inhibitors: parental Ba/F3 viability inhibitors; inhibition, % at 5.6 µM; CellTiter-Glo ATP luminescence; actives 1.1% (n = 220,000);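 active means inhibition above a per-campaign cutoff, the mean inhibition of all tested compounds plus 3 SD, cut at about 27% in these data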
IEC-6 cytotox cf = confirmation of cytotoxic compounds in rat IEC-6 intestinal epithelial cells; shares compounds with IEC-6 tox; IEC-6 rat intestinal epithelial viability, luminescence; inhibition, % at 5 µM; actives 63% (n = 1,900)
Hits are given with their value; n = inactive; u = inconclusive; x = no result given. Unless noted, no stated cut-off is given here; in the data, active means inhibition above about 22%; inactive means the rest.

SMILES | IEC-6 tox | KLF5 inh | Ba/F3 V617F tox | APP 5UTR inh | aSyn UTR inh | BaF3 tox | IEC-6 cytotox cf
COc1cc(O)ccc1/C=N/NC(=O)c1ccc([N+](=O)[O-])cc1 | n | n | n | n | n | n | x
Cc1ccc(Nc2nc(C)c(CCC(C)C)c(=O)[nH]2)cc1 | n | n | n | n | n | n | x
CCn1c(/C=C/N(C(C)=O)c2ccccc2)[n+](CC)c2ccc(Cl)cc21 | n | n | n | n | n | n | x
CCCc1noc2c1/C(=N\O)CC(c1ccccc1)C2 (centres undefined) | n | n | n | n | n | n | x
Cc1nc2ccc(NC(=O)c3cncc(Br)c3)cc2s1 | 87.6 | n | 79.7 | x | n | 60.0 | n
COCCNC(=O)C(c1ccc(C)cc1)N(C(=O)CCC(=O)Nc1ccccn1)c1ccccc1C (centres undefined) | n | n | x | x | n | x | x
CCN1CCN(Cc2ccc(NC(=O)c3ccc(C)c(NC(=O)c4ccc5n[nH]nc5c4)c3)cc2C(F)(F)F)CC1 | x | x | x | x | n | x | x
Cc1ccc2c(c1)c1ccc3c(c1n2C)C(=O)C=CC3=O | n | n | n | x | x | n | x
COc1ccccc1-c1cc(C(F)(F)F)nc(S(C)(=O)=O)n1 | n | n | n | n | n | n | x
COc1ccc(OCc2cc(/C=N\NC(=O)c3ccccc3)ccc2OC)cc1 | 33 | n | x | x | n | x | n
O=C(Nc1nc(-c2ccccn2)cs1)Nc1ccc(F)cc1F | 50 | n | x | x | n | x | 47
CCc1ccc2oc(C(=O)N3CCN(c4ccc(OC)cc4)CC3)cc(=O)c2c1 | n | n | x | x | n | x | x
Cc1nc2cc(-c3ccc(Br)cc3)[nH]n2c(=O)c1Cl | 30 | n | x | x | n | x | n
CC(C)CC(=O)NCCCCc1ccccc1 | 22.0 | n | n | n | n | n | n
CCn1c(SCC#N)nc2ccccc2c1=O | n | n | n | x | n | n | x
CCN(CC)c1ccc(/C=N/NC(=O)CNC(=O)C2COc3ccccc3O2)c(O)c1 (centres undefined) | 52 | n | x | x | n | x | 48
CC(Cc1c[nH]c2ccccc12)C(=O)NCc1ccco1 (centres undefined) | n | n | x | x | n | x | x
Cn1nccc1C(=O)NC1CCCc2c1cnn2-c1ccc(C(C)(C)C)cc1 (centres undefined) | 22.8 | n | x | x | n | x | n
O=C(NCc1cccnc1)C(=O)NCC1OCCCN1S(=O)(=O)c1ccc(F)cc1 (centres undefined) | n | n | x | x | n | x | x
CC(=O)Nc1ccc(C(=O)OCCC(C)C)cc1 | 25 | n | n | n | n | n | 23
CCc1ccc(C(=O)COC(=O)C2CCN(c3ccc(C(F)(F)F)cn3)CC2)cc1 | x | x | x | x | n | x | x
COc1cccc(C2=CC(c3ccccc3)n3nnnc3N2)c1 (centres undefined) | 28.2 | n | n | n | n | n | 31.7
Cc1ccc(C(=O)CCNc2ccc(F)c(Cl)c2)o1 | 31 | n | 46 | n | n | 58 | 34
CCN(CC)CCN1C(=O)C(=O)/C(=C(/O)c2ccc(S(=O)(=O)N3CCOCC3)cc2)C1c1ccc(C)cc1 (centres undefined) | n | n | x | x | n | x | x
Cc1ccc(C(C)C)c(OCc2ccc(C(=O)N/N=C/c3cccc(O)c3O)cc2)c1 | 41 | n | 97 | 80 | 108 | 90 | 78
SMILES | IEC-6 tox | KLF5 inh | Ba/F3 V617F tox | APP 5UTR inh | aSyn UTR inh | BaF3 tox | IEC-6 cytotox cf
COc1ccccc1C1CC(=O)Nc2cc3c(cc21)OCCO3 (centres undefined) | 75.4 | 63.8 | 73.2 | 95.0 | n | 72.1 | 59.7
C=C1CCC(OC(C)=O)C2(C)CCC3C(C)C(=O)OC3C12O (centres undefined) | n | n | x | x | n | x | x
CCS(=O)(=O)c1ncc(Cl)c(C(=O)Nc2ccccc2OC)n1 | 29.2 | n | x | x | n | x | n
OCCC1CN(C2CCC2)CCN1Cc1ccc(F)c(F)c1 (centres undefined) | n | n | x | x | n | x | x
COc1ccc(C(=O)N/N=C\c2ccc(OC)c(COc3ccccc3Br)c2)c(OC)c1 | 22 | n | x | x | n | x | n
COc1ccc(C(=O)C(CCC(CNC(C)(C)C)C(=O)c2ccc(OC)cc2)CNC(C)(C)C)cc1 (centres undefined) | 70.9 | n | 101.5 | 96.8 | 65.5 | 100.8 | 59.5
CCc1ccc(OCC(=O)NNC(=S)NC(=O)C2CC2)c(Br)c1 | 30 | n | x | x | x | x | n
NC(=O)c1ccc[n+](Cc2ccccc2)c1 | n | n | n | n | n | n | x
CN1CCN(c2ccc(NC(=O)c3ccc([N+](=O)[O-])o3)cc2Cl)CC1 | 90.2 | n | x | x | u | x | 28.8
CCN1CCN(Cc2ccc(NC(=O)c3ccc(C)c(NC(=O)C(=O)c4c[nH]c5ccccc45)c3)cc2C(F)(F)F)CC1 | 55 | n | x | x | 112 | x | n
O=c1c2ccccc2[nH]c(=S)n1CCCN1CCN(c2ccccc2)CC1 | 34 | n | x | x | n | x | n
O=C(Nc1ccc(N2CCN(C(=O)c3ccco3)CC2)cc1)c1ccc2c(c1)OCO2 | n | n | n | n | n | n | x
COc1ccccc1N1CCN(C2CCN(C(=O)COc3ccccc3)CC2)CC1 | n | n | n | n | n | n | x
CCCc1nnc(NC(=O)CCC(=O)NCCc2ccc(Cl)cc2)s1 | n | n | x | x | n | x | x
Cc1ccc(/C=N/NC(=O)c2ccncc2)s1 | n | n | n | x | n | n | x
Oc1ccc(Oc2ccc(Oc3ccc(O)cc3)cc2)cc1 | 42 | n | x | x | n | x | n
Nc1c(Cl)c(Cl)nc(C(=O)OCC(=O)N2CCCC2=O)c1Cl | x | x | x | x | n | x | x
COC(=O)C1=C(C)NC(C)=C(C(=O)OC)C1c1ccc2ccccc2n1 | n | n | n | x | n | n | x
CC(Oc1ccccc1)C(=O)N1CCN(c2ccc(N3CCCCC3)nn2)CC1 (centres undefined) | x | x | x | x | n | x | x
Cn1nccc1C(=O)N/N=C/c1c(O)ccc2ccccc12 | 98 | n | x | x | 92 | x | 29
COC(=O)C(NC(=O)c1ccco1)(Nc1cc(C)ccn1)C(F)(F)F (centres undefined) | 52.0 | n | n | n | n | n | n
COc1ccc(NC(=O)c2ccc([N+](=O)[O-])o2)cc1 | 43.5 | n | x | x | n | x | n
Cc1cccc(Nc2nc(N3CCOCC3)nc(N3CCOCC3)n2)c1 | 64 | n | x | x | n | x | 37
Nc1nonc1-n1nnc(C(=O)N/N=C/c2cc(Br)ccc2O)c1CNc1ccccc1 | 39.2 | n | x | x | 70.2 | x | 41.1
CCc1ccc(-c2cc(C(=O)N/N=C/c3c[nH]c4ccccc34)[nH]n2)cc1 | n | n | n | n | n | n | x
SMILES | IEC-6 tox | KLF5 inh | Ba/F3 V617F tox | APP 5UTR inh | aSyn UTR inh | BaF3 tox | IEC-6 cytotox cf
O=C(c1ccc(Br)cc1)C(CN1CCOCC1)c1ccccc1 (centres undefined) | 26 | n | x | x | n | x | n
Nc1ncn([C@@H]2O[C@H](CO)[C@@H](O)[C@H]2O)c(=O)n1 | x | x | x | x | n | x | x
CC[n+]1c(C=C2C=C(C)OC(C)=C2)sc2ccccc21 | 25 | n | 100 | n | n | 91 | 27
COc1cccc(N2CCN(C(=O)C3CCC(=O)N(C4CCCCCC4)C3)CC2)c1 (centres undefined) | n | n | x | x | n | x | x
O=C(CCl)N(c1ccccc1)c1c[nH]c2ccccc12 | 34 | n | 101 | n | n | 50 | n
CCc1nc2ccccc2c(C(=O)OCC(=O)C(C)(C)C)c1C | 23.5 | n | n | n | n | n | n
COc1cccc(N=Nc2ccc3cccnc3c2O)c1 | 30 | n | x | x | n | x | 56
